Experimental data: PubChem BioAssay (Tox21)
A number with no mark means an inactive call. Active and inactive are the calls of the source. The call rests on the fitted dose curve; in most records, active means well fitted curve in the direction sought with a large enough effect in the repeat runs; inconclusive means weak or mixed curves; inactive means flat fitted curve, though single readings scatter.

Test: qHTS assay to test for compound auto fluorescence at 590 nm (red) in HepG2 cell free culture (AID 720684)
Settings: cell-free medium autofluorescence, red 540/590 nm; series mostly up to 91.3 µM; fluorescence, % of Rose Bengal: at the top concentration
Outline: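 Auto fluorescence equivalency versus Rose Bengal sodium, red channel Ex/Em 540/590 nm; compounds in cell-free MEM/10% FBS; DMSO vehicle control.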
On the % scale 0 is the no-effect control and ±100 the full control effect.

Compared with `CN=C(N)NC(=O)Nc1c(C)cccc1C`, `Cc1cccc(C)c1NC(=O)c1cc(S(N)(=O)=O)c(Cl)cc1O` is lower in “fluorescence, % of Rose Bengal” value: -0.162% [at 46 µM] for the first, -0.174% [at 46 µM] for the second.

First: Cc1ccc(N(CC2=NCCN2)c2cccc(O)c2)cc1
Second: CN1CCCN(C(c2ccccc2)c2ccc(Cl)cc2)CC1 (centres undefined)
The “fluorescence, % of Rose Bengal” value of the first is higher: 0.0099% [at 46 µM] for the first, -0.217% [at 46 µM] for the second.

Going from `CC(C)C1CCC(C(=O)N[C@H](Cc2ccccc2)C(=O)O)CC1` (some centres undefined) to `O=C(O)CNC(=O)c1ccccc1I`, the “fluorescence, % of Rose Bengal” value falls from 0.238% [at 46 µM] to -0.0165% [at 46 µM].

First: CC(=O)OCC1=C(C(=O)O)N2C(=O)[C@@H](NC(=O)CSc3ccncc3)[C@H]2SC1
Second: CNc1c2c(nn1C)CCCC2
The “fluorescence, % of Rose Bengal” value of the first is lower: -0.298% [at 46 µM] for the first, -0.173% [at 46 µM] for the second.

Compared with `CCCCCCCCCCCCCOS(=O)(=O)O`, `CCCCCCCCCCCSCC(=O)O` is lower in “fluorescence, % of Rose Bengal” value: 0.0088% for the first, -0.0098% for the second.

First: Cc1ccc2c(c1)CCCN2
Second: CC1CCc2nccnc21 (centres undefined)
The “fluorescence, % of Rose Bengal” value of the first is lower: -0.539% for the first, -0.0186% for the second.

Going from `[Cl][Nd]([Cl])[Cl]` to `O=S(=O)(Cl)c1c(Cl)cccc1Cl`, the “fluorescence, % of Rose Bengal” value falls from -0.0443% to -0.0589%.

First: COC(=O)CC(C(C)=O)C(=O)OC (centres undefined)
Second: CC(=O)C(C)=O
The “fluorescence, % of Rose Bengal” value of the first is lower: 0.0492% for the first, 0.0704% for the second.

Compared with `CC(C)C(=O)OCCOc1ccccc1`, `c1ccc(CCCc2ccncc2)cc1` is higher in “fluorescence, % of Rose Bengal” value: 0.0241% for the first, 0.126% for the second.

First: CCCCCc1ccco1
Second: CCCCCCC(O)CCCCCCCCCCC(=O)OC (centres undefined)
The “fluorescence, % of Rose Bengal” value of the first is higher: 0.0465% for the first, -0.0074% for the second.

Going from `CC(C)N=C=NC(C)C` to `CC(C)N(C)C`, the “fluorescence, % of Rose Bengal” value falls from -0.0299% to -0.0841%.

Compared with `Nc1nc(-c2ccc([N+](=O)[O-])cc2)cs1`, `OCC(CO)n1cnc(-c2ccc(F)cc2)c1-c1ccnc(Oc2ccccc2)n1` is lower in “fluorescence, % of Rose Bengal” value: 0.236% for the first, 0.0752% for the second.

Compared with `Cc1ccccc1S(N)(=O)=O`, `CC1=C2[C@@H]([C@H](C)CC[C@H]2/C=C(\C)C(=O)O)[C@H](O)C1` is lower in “fluorescence, % of Rose Bengal” value: 0.0265% for the first, -0.0617% for the second.

Going from `CC(=O)OCCC(C)CC(C)(C)C` (centres undefined) to `COC(OC)OC`, the “fluorescence, % of Rose Bengal” value falls from 0.0026% to -0.219%.

For `O=[N+]([O-])C1(Br)COCOC1`, the “fluorescence, % of Rose Bengal” value was 0.112%.

First: CCCCCCCCCCCCCCN(C)C
Second: CC(C(=O)O)c1ccc(C(=O)c2cccs2)cc1 (centres undefined)
The fluorescence, % of Rose Bengal of the first is higher: -0.054% [at 18.6 µM] for the first, -0.362% [at 18.6 µM] for the second.

In the case of `Nc1ccn([C@H]2CS[C@@H](CO)O2)c(=O)n1`, the outcome is reported as “inactive”.
For `CC[C@H]1OC(=O)[C@H](C)[C@@H](O[C@H]2C[C@@](C)(OC)[C@@H](O)[C@H](C)O2)[C@H](C)[C@@H](O[C@@H]2O[C@H](C)C[C@H](N(C)C)[C@H]2O)[C@](C)(O)C[C@@H](C)/C(=N\OCOCCOC)[C@H](C)[C@@H](O)[C@]1(C)O`, the outcome was “inactive”.

Going from `CC(C)C(O)C(C)(C)CO` (centres undefined) to `CC(C)(C)S`, the “fluorescence, % of Rose Bengal” value rises from -0.265% [at 95.7 µM] to 0.222% [at 95.7 µM].

First: NC(=O)c1ccccc1[N+](=O)[O-]
Second: Cc1cccc2sc(N)nc12
The “fluorescence, % of Rose Bengal” value of the first is lower: -0.0307% [at 95.7 µM] for the first, 0.0126% [at 95.7 µM] for the second.

Test: qHTS assay to test for compound auto fluorescence at 460 nm (blue) in HepG2 cell free culture (AID 720685)
Settings: Cell-free culture medium, blue autofluorescence 405/460 nm; series mostly up to 91.3 µM; fluorescence, % of fluorescent control: at the top concentration
Outline: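 Cell-free plates of MEM plus 10% FBS received 23 nL compound or DMSO vehicle; blue-channel (405/460 nm) intensity scored against triamterene as reference fluorophore.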

Going from `Cc1ccc(N(CC2=NCCN2)c2cccc(O)c2)cc1` to `CNc1c2c(nn1C)CCCC2`, the “fluorescence, % of fluorescent control” value falls from 0.0443% [at 46 µM] to -0.113% [at 46 µM].

Compared with `CCCCCCCCCCCCCOS(=O)(=O)O`, `CCCCCCC(O)CCCCCCCCCCC(=O)OC` (centres undefined) is higher in “fluorescence, % of fluorescent control” value: 0.0416% for the first, 0.0684% for the second.

First: Cc1ccc2c(c1)CCCN2
Second: CC1CCc2nccnc21 (centres undefined)
The “fluorescence, % of fluorescent control” value of the first is higher: 0.358% for the first, -0.185% for the second.

Compared with `COC(=O)CC(C(C)=O)C(=O)OC` (centres undefined), `CC(=O)OCCC(C)CC(C)(C)C` (centres undefined) is higher in “fluorescence, % of fluorescent control” value: -0.0302% for the first, 0.689% for the second.

First: CC(C)C(=O)OCCOc1ccccc1
Second: Cc1ccccc1S(N)(=O)=O
The “fluorescence, % of fluorescent control” value of the first is lower: 0.0212% for the first, 0.0933% for the second.

First: CCCCCc1ccco1
Second: OCC(CO)n1cnc(-c2ccc(F)cc2)c1-c1ccnc(Oc2ccccc2)n1
The “fluorescence, % of fluorescent control” value of the first is higher: 0.491% for the first, -0.114% for the second.

Compared with `CC(C)N=C=NC(C)C`, `CC(C)N(C)C` is higher in “fluorescence, % of fluorescent control” value: -0.0903% for the first, -0.0309% for the second.

Compared with `Nc1nc(-c2ccc([N+](=O)[O-])cc2)cs1`, `O=[N+]([O-])C1(Br)COCOC1` is higher in “fluorescence, % of fluorescent control” value: -0.0128% for the first, -0.0093% for the second.

In the case of `COC(OC)OC`, the “fluorescence, % of fluorescent control” value is reported as -0.0346%.

Compared with `CCCCCCCCCCCCCCN(C)C`, `CC(C(=O)O)c1ccc(C(=O)c2cccs2)cc1` (centres undefined) is higher in fluorescence, % of fluorescent control: -0.025% [at 18.6 µM] for the first, -0.005% [at 18.6 µM] for the second.

First: CC(C)C(O)C(C)(C)CO (centres undefined)
Second: CC(C)(C)S
The “fluorescence, % of fluorescent control” value of the first is lower: 0.0191% [at 95.7 µM] for the first, 0.197% [at 95.7 µM] for the second.

Test: qHTS assay to test for compound auto fluorescence at 535 nm (green) in HepG2 cell free culture (AID 720686)
Settings: Cell-free medium, green autofluorescence 485/535 nm; series mostly up to 91.3 µM; fluorescence, % of fluorescein control: at the top concentration

Compared with `CN=C(N)NC(=O)Nc1c(C)cccc1C`, `Cc1cccc(C)c1NC(=O)c1cc(S(N)(=O)=O)c(Cl)cc1O` is lower in “fluorescence, % of fluorescein control” value: 0.0831% [at 46 µM] for the first, -0.0441% [at 46 µM] for the second.

Compared with `CC(C)C1CCC(C(=O)N[C@H](Cc2ccccc2)C(=O)O)CC1` (some centres undefined), `O=C(O)CNC(=O)c1ccccc1I` is lower in “fluorescence, % of fluorescein control” value: 0.0044% [at 46 µM] for the first, 0.0005% [at 46 µM] for the second.

Going from `CC(=O)OCC1=C(C(=O)O)N2C(=O)[C@@H](NC(=O)CSc3ccncc3)[C@H]2SC1` to `CN1CCCN(C(c2ccccc2)c2ccc(Cl)cc2)CC1` (centres undefined), the “fluorescence, % of fluorescein control” value rises from -0.0921% [at 46 µM] to 0.0082% [at 46 µM].

First: Cc1ccc2c(c1)CCCN2
Second: Cc1ccccc1S(N)(=O)=O
The “fluorescence, % of fluorescein control” value of the first is lower: -0.005% for the first, 0.0062% for the second.

Going from `[Cl][Nd]([Cl])[Cl]` to `O=S(=O)(Cl)c1c(Cl)cccc1Cl`, the “fluorescence, % of fluorescein control” value rises from -0.0148% to 0.0024%.

First: COC(=O)CC(C(C)=O)C(=O)OC (centres undefined)
Second: CC(=O)C(C)=O
The “fluorescence, % of fluorescein control” value of the first is higher: 0.0945% for the first, -0.0675% for the second.

First: c1ccc(CCCc2ccncc2)cc1
Second: CCCCCCCCCCCSCC(=O)O
The “fluorescence, % of fluorescein control” value of the first is higher: 0.0097% for the first, 0.004% for the second.

In the case of `CC1=C2[C@@H]([C@H](C)CC[C@H]2/C=C(\C)C(=O)O)[C@H](O)C1`, the “fluorescence, % of fluorescein control” value is reported as 0.0745%.

`CCCCCCCCCCCCCCN(C)C` showed a fluorescence, % of fluorescein control of -0.0531% [at 18.6 µM].

For `Nc1ccn([C@H]2CS[C@@H](CO)O2)c(=O)n1`, the outcome was “inactive”.
In the case of `CC[C@H]1OC(=O)[C@H](C)[C@@H](O[C@H]2C[C@@](C)(OC)[C@@H](O)[C@H](C)O2)[C@H](C)[C@@H](O[C@@H]2O[C@H](C)C[C@H](N(C)C)[C@H]2O)[C@](C)(O)C[C@@H](C)/C(=N\OCOCCOC)[C@H](C)[C@@H](O)[C@]1(C)O`, the outcome is reported as “inactive”.

Going from `CC(C)C(O)C(C)(C)CO` (centres undefined) to `Cc1cccc2sc(N)nc12`, the “fluorescence, % of fluorescein control” value falls from 0.0157% [at 95.7 µM] to -0.127% [at 95.7 µM].

For `NC(=O)c1ccccc1[N+](=O)[O-]`, the “fluorescence, % of fluorescein control” value was 0.024% [at 95.7 µM].
